Measurements reported in the supplement of paper PMC6555819.

Legend:
Assay in all cases: PBM binding z-score (relative to random genomic background probes); higher = stronger binding; sequences stand for … in GC…GCGATTGACAGCGTAGAATGAAGG
[1] = tested on: FXR:RXRa (NR concentration 270 nM, RXRa partner concentration 90 nM)
Summary of the method: (§1)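 Each nuclear receptor dimer, without ligand, was incubated for 1 h on custom Agilent 4×180K protein-binding microarrays. Binding was detected with antibodies against each partner (one per run), and scanned fluorescence was regression-normalized. The binding z-scores are referenced to random human genomic background probes.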

[2] = tested on: LXRa:RXRa (NR concentration 270 nM, RXRa partner concentration 90 nM)
Summary of the method: as §1

[3] = tested on: LXRa homodimer (NR concentration 270 nM)
Summary of the method: as §1

[4] = tested on: LXRb:RXRa (NR concentration 270 nM, RXRa partner concentration 90 nM)
Summary of the method: as §1

[5] = tested on: LXRb homodimer (NR concentration 270 nM)
Summary of the method: as §1

[6] = tested on: PPARa:RXRa (NR concentration 270 nM, RXRa partner concentration 90 nM)
Summary of the method: as §1

[7] = tested on: PPARg:RXRa (NR concentration 180 nM, RXRa partner concentration 90 nM)
Summary of the method: as §1

[8] = tested on: PPARg:RXRa 270nM:90nM, anti-RXR (NR concentration 270 nM, RXRa partner concentration 90 nM)
Summary of the method: as §1

[9] = tested on: PPARg:RXRa 30nM:10nM, anti-RXR (NR concentration 30 nM, RXRa partner concentration 10 nM)
Summary of the method: as §1

[10] = tested on: PPARg:RXRa 90nM:30nM, anti-RXR (NR concentration 90 nM, RXRa partner concentration 30 nM)
Summary of the method: as §1

[11] = tested on: PPARg:RXRa DBDmut IVT, anti-RXR (DBD mutation: RXRa K156A/R161A, NR concentration 270 nM, RXRa partner concentration 90 nM)
Summary of the method: as §1

[12] = tested on: PPARg:RXRa IVT, anti-PPARg (NR concentration 270 nM, RXRa partner concentration 90 nM)
Summary of the method: as §1

[13] = tested on: PPARg DBDmut:RXRa IVT, anti-PPARg (DBD mutation: PPARg1 K132A/R137A, NR concentration 270 nM, RXRa partner concentration 90 nM)
Summary of the method: as §1

[14] = tested on: PPARg DBDmut IVT, anti-PPARg (DBD mutation: PPARg1 K132A/R137A, NR concentration 270 nM)
Summary of the method: as §1

[15] = tested on: PPARg homodimer (NR concentration 180 nM)
Summary of the method: as §1

[16] = tested on: PXR:RXRa (NR concentration 270 nM, RXRa partner concentration 90 nM)
Summary of the method: as §1

[17] = tested on: PXR homodimer (NR concentration 270 nM)
Summary of the method: as §1

[18] = tested on: RARa:RXR (NR concentration 270 nM, RXRa partner concentration 90 nM)
Summary of the method: as §1

[19] = tested on: RARa homodimer (NR concentration 270 nM)
Summary of the method: as §1

[20] = tested on: RARb:RXRa (NR concentration 270 nM, RXRa partner concentration 90 nM)
Summary of the method: as §1

Sequence | PBM binding z-score [1] | PBM binding z-score [2] | PBM binding z-score [3] | PBM binding z-score [4] | PBM binding z-score [5] | PBM binding z-score [6] | PBM binding z-score [7] | PBM binding z-score [8] | PBM binding z-score [9] | PBM binding z-score [10] | PBM binding z-score [11] | PBM binding z-score [12] | PBM binding z-score [13] | PBM binding z-score [14] | PBM binding z-score [15] | PBM binding z-score [16] | PBM binding z-score [17] | PBM binding z-score [18] | PBM binding z-score [19] | PBM binding z-score [20]
GCAGACAGGTGAAACGCAGGTAACTCATGGTGGC | -0.174 | -0.103 | -0.708 | -0.224 | -1.24 | 0.901 | 0.886 | 0.443 | -0.0913 | 0.0978 | 1.08 | 0.828 | -0.609 | -0.755 | -0.331 | -0.113 | -0.622 | 0.721 | -0.93 | 0.653
CAGAGTAGGTTATGGGGCATTCAGGCAACGGTGA | 0.558 | 0.666 | 0.0454 | 0.833 | -0.04 | 2.78 | 4.39 | 5.4 | 3.13 | 5.42 | 3.95 | 4.66 | 1.11 | 0.548 | 1.69 | 0.233 | 0.246 | 0.549 | 0.726 | 1.23
ACTTACGGGTCAACGAGGTTATAGAACGCGTATA | 6.52 | 5.29 | 0.693 | 4.56 | 0.433 | 5.87 | 5.23 | 5.55 | 2.2 | 4.21 | 3.53 | 4.42 | 1.71 | 1.43 | 1.66 | 5.08 | 2.8 | 4.99 | 0.996 | 4.35
TCATATAGGTAAACAGGTGAAAGTGCGTAAGTTA | 1.13 | 1.29 | 0.37 | 1.13 | 0.114 | 3.19 | 4.88 | 5.09 | 4.64 | 5.1 | 4.84 | 4.9 | 1.29 | 1.03 | 1.33 | 1.04 | 0.631 | 1.27 | 1.75 | 0.94
AGAGTGAGGTTAAGATCAGGGAAACAGAATACAT | 2.54 | 2.17 | 0.665 | 2.44 | 1.09 | 3.15 | 1.43 | 2.13 | 0.952 | 1.36 | 0.514 | 1.39 | 0.929 | 0.933 | 1.63 | 1.62 | 1.51 | 2.02 | 1.55 | 2.38
CCTACTAGGTCATGGTCAGCTAATCTACAGTATG | 3.8 | 2.57 | 0.658 | 2.06 | 0.291 | 4.33 | 6.76 | 5.84 | 3.38 | 4.97 | 7.3 | 7.42 | 2.12 | 1.91 | 2.59 | 1.5 | 0.291 | 2.45 | 0.932 | 3.92
TATTGTAGATCAGCAGGTTAAGAAAGCTGGCCAA | -0.221 | -0.214 | -0.56 | -0.0553 | -0.105 | 0.342 | -0.269 | 0.483 | -0.249 | 0.429 | -0.472 | 0.909 | 0.264 | -0.14 | -0.31 | -0.184 | -0.219 | -0.00412 | -0.421 | -0.104
